This note sets out measurements from paper PMC7862700, “An all-to-all approach to the identification of sequence-specific readers for epigenetic DNA modifications on cytosine”.

Holding throughout (assay): DAPPL (digital affinity profiling via proximity ligation, sequencing); 10 mM Tris-HCl pH 7.5, 50 mM NaCl, 1 mM DTT, 4% glycerol, room temperature, 30 min; GST-TFs on glutathione beads, 16-mer random dsDNA library, 0.1% formaldehyde crosslink after washing; high values mean tight binding
In one experiment the target is T1, FEV (Homo sapiens, UniProt Q99581 1-238).
T1 sequence: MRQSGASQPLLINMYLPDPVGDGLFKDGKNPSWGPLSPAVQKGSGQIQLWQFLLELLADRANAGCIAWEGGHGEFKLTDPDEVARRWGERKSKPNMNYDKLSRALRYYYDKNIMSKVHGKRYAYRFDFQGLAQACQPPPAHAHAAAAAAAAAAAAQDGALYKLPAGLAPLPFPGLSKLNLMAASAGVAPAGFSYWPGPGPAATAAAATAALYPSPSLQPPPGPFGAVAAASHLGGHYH
The following applies: protein: recombinant; tags: N-terminal GST; dsDNA, one strand shown. In short, it runs like this:
(§1)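 After expression in yeast as GST fusions, human transcription factors were bound to glutathione beads, DNA-barcoded and mixed with a tag-only sample. The pools were incubated with 200 nmole of a 16-mer random double-stranded DNA library in Tris/NaCl/DTT/glycerol buffer (30 min, room temperature), washed and crosslinked with 0.1% formaldehyde. Proximity ligation with BsaI/T4 ligase ran for 1 h at 37 °C, before PCR amplification and sequencing on an Illumina NextSeq500. Binding signal is a hexamer's read frequency for a factor divided by its frequency for the tag-only sample.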

The target of a further experiment is ETV5 (Homo sapiens, UniProt P41161 1-510). The following applies: protein: recombinant; tags: N-terminal GST; dsDNA, one strand shown. In short, it runs like this:
as §1

A further experiment deals with HSF1 (Homo sapiens, UniProt Q00613 1-529). The following applies: protein: recombinant; tags: N-terminal GST; chain copies: 3; dsDNA, one strand shown. The procedure, abridged: as §1
Another experiment concerns the target T2, SPIC (Homo sapiens, UniProt Q8N5J4 1-248).
T2 sequence: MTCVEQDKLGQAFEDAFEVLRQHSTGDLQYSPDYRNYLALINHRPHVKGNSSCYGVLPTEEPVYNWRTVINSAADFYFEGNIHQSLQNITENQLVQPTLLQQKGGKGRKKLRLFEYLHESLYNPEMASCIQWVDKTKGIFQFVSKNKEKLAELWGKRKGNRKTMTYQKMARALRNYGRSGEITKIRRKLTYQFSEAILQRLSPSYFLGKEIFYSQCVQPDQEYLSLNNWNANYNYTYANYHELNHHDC
The following applies: protein: recombinant; tags: N-terminal GST; dsDNA, one strand shown. The procedure, abridged:
as §1

A further experiment addresses ELF4 (Homo sapiens, UniProt Q99607 1-663). The following applies: protein: recombinant; tags: N-terminal GST; dsDNA, one strand shown. In short, it runs like this: as §1
A further experiment deals with T3, ELK4 (Homo sapiens, UniProt P28324-2 1-405).
T3 sequence: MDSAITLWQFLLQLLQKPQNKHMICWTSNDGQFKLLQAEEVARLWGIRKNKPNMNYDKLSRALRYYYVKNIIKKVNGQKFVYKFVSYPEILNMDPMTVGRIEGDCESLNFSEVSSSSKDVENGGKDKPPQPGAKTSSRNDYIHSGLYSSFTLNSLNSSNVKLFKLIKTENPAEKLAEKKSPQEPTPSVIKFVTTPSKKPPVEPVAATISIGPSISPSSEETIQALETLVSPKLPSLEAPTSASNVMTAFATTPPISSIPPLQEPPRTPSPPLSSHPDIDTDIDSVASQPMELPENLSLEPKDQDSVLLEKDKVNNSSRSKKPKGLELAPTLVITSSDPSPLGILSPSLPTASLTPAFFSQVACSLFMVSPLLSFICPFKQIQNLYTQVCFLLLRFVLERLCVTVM
Conditions: protein: recombinant; tags: N-terminal GST; dsDNA, one strand shown. The procedure, abridged:
as §1

For another experiment, the target named is T4, ETV2 (Homo sapiens, UniProt O00321 1-342).
T4 sequence: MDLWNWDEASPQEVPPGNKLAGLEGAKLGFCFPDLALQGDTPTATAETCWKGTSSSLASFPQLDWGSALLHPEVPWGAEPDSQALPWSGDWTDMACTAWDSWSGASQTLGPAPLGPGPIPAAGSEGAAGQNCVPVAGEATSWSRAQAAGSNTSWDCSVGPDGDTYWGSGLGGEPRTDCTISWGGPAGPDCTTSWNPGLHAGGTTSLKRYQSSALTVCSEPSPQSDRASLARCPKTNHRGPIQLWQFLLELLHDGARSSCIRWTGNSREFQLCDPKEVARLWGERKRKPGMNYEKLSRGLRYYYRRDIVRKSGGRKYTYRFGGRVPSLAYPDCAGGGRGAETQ
Conditions: protein: recombinant; tags: N-terminal GST; dsDNA, one strand shown. The procedure, abridged:
as §1

For another experiment, the target named is T5, ELF3 (Homo sapiens, UniProt P78545 1-371).
T5 sequence: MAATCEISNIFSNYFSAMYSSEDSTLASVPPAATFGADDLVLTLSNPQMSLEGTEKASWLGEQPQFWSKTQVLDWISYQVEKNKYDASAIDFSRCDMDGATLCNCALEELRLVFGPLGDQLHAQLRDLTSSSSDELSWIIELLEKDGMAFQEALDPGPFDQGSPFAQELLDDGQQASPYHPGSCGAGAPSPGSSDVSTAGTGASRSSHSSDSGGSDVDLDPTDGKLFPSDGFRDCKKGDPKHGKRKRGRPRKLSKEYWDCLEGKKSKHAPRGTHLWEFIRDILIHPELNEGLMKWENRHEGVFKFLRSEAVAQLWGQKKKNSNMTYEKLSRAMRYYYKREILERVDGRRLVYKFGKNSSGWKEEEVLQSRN
Conditions: protein: recombinant; tags: N-terminal GST; dsDNA, one strand shown. In short, it runs like this:
as §1

Another experiment concerns the target CRX (Homo sapiens, UniProt O43186 1-299). Conditions: protein: recombinant; tags: N-terminal GST; dsDNA, one strand shown. In short, it runs like this:
as §1

A further experiment concerns the target ETV1 (Homo sapiens, UniProt P50549 1-477). The following applies: protein: recombinant; tags: N-terminal GST; dsDNA, one strand shown. The procedure, abridged:
as §1

The next experiment addresses T6, ERF (Homo sapiens, UniProt P50548 1-548).
T6 sequence: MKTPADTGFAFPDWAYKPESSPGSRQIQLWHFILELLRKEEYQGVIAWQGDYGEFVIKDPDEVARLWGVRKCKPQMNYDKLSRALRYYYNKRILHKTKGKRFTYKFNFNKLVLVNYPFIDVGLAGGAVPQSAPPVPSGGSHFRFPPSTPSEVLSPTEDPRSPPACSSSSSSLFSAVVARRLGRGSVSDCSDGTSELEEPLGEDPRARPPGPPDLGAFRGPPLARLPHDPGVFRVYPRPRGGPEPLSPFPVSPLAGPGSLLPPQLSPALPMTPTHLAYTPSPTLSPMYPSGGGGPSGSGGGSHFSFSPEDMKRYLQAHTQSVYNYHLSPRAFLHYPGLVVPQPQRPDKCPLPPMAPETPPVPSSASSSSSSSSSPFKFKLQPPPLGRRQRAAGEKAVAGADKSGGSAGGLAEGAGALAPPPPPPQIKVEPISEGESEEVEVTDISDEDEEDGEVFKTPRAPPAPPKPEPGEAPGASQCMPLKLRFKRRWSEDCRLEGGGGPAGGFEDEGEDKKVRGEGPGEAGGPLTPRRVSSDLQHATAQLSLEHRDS
Conditions: protein: recombinant; tags: N-terminal GST; dsDNA, one strand shown. In short, it runs like this:
as §1

The target of another experiment is T7, ETV3L (Homo sapiens, UniProt Q6ZN32 1-361).
T7 sequence: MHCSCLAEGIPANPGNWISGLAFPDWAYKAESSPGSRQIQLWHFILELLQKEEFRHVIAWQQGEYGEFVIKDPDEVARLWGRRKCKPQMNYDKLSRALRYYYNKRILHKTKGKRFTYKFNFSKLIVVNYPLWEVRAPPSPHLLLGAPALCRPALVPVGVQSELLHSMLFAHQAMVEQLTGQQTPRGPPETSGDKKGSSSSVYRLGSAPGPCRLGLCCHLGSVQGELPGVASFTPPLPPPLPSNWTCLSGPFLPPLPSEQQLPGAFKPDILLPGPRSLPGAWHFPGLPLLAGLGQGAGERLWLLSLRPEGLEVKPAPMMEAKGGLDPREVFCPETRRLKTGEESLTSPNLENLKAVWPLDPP
Conditions: protein: recombinant; tags: N-terminal GST; dsDNA, one strand shown. In short, it runs like this: as §1

The next experiment deals with T8, ETS2 (Homo sapiens, UniProt P15036 1-469).
T8 sequence: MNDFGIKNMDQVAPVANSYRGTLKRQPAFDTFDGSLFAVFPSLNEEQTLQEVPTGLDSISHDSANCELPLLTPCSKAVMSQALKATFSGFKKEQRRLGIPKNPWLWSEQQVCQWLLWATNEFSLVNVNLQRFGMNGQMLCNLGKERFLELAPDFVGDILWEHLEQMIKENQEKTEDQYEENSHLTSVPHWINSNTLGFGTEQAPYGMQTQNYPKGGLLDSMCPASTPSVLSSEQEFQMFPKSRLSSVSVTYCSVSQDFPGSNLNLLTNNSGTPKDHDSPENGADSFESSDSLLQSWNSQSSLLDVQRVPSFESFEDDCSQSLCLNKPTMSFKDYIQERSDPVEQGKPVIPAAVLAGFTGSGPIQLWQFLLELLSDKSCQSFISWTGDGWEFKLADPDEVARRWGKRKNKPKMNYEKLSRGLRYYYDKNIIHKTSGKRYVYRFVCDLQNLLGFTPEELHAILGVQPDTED
Conditions: protein: recombinant; tags: N-terminal GST; dsDNA, one strand shown. The procedure, abridged:
as §1

A further experiment deals with T9, SPDEF (Homo sapiens, UniProt O95238 1-335).
T9 sequence: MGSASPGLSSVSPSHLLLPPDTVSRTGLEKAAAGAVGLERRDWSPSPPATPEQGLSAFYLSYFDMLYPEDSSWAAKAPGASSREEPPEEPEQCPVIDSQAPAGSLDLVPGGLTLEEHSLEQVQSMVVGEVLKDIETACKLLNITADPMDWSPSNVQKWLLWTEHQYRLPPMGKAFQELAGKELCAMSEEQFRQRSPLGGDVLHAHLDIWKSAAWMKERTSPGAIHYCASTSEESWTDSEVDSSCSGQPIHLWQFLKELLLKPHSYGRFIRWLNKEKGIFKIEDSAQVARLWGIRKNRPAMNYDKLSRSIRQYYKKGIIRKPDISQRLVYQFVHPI
The following applies: protein: recombinant; tags: N-terminal GST; dsDNA, one strand shown. In short, it runs like this: as §1

Another experiment has as its target T10, ETV7 (Homo sapiens, UniProt Q9Y603 1-341).
T10 sequence: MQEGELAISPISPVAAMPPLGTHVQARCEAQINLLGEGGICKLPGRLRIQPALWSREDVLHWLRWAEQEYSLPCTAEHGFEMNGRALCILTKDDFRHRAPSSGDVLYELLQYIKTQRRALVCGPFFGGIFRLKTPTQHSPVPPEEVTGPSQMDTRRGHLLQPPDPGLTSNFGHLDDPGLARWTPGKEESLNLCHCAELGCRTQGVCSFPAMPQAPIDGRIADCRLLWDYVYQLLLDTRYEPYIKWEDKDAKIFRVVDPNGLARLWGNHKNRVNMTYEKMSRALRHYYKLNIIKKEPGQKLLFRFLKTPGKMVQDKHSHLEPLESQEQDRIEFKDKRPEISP
The following applies: protein: recombinant; tags: N-terminal GST; dsDNA, one strand shown. The procedure, abridged:
as §1

The target in another experiment is T11, ELF5 (Homo sapiens, UniProt Q9UKW6-2 1-255).
T11 sequence: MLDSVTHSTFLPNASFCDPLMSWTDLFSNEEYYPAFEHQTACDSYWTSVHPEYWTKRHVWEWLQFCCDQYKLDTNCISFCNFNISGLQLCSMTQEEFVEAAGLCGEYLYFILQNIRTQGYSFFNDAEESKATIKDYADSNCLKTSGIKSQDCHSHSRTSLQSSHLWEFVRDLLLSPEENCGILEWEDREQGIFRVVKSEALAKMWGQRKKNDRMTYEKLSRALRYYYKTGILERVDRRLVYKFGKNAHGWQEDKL
Conditions: protein: recombinant; tags: N-terminal GST; dsDNA, one strand shown. In short, it runs like this: as §1

The target in another experiment is T12, ETV3 (Homo sapiens, UniProt P41162-2 1-143).
T12 sequence: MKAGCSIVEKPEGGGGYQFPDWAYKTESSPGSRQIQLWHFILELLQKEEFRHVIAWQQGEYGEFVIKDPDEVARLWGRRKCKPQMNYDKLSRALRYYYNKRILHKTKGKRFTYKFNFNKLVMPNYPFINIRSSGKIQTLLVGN
The following applies: protein: recombinant; tags: N-terminal GST; dsDNA, one strand shown. The procedure, abridged:
as §1

The next experiment concerns the target ETV6 (Homo sapiens, UniProt P41212 1-452). Conditions: protein: recombinant; tags: N-terminal GST; dsDNA, one strand shown. In short, it runs like this: as §1

ETV5, sequence (P41161 whole entry): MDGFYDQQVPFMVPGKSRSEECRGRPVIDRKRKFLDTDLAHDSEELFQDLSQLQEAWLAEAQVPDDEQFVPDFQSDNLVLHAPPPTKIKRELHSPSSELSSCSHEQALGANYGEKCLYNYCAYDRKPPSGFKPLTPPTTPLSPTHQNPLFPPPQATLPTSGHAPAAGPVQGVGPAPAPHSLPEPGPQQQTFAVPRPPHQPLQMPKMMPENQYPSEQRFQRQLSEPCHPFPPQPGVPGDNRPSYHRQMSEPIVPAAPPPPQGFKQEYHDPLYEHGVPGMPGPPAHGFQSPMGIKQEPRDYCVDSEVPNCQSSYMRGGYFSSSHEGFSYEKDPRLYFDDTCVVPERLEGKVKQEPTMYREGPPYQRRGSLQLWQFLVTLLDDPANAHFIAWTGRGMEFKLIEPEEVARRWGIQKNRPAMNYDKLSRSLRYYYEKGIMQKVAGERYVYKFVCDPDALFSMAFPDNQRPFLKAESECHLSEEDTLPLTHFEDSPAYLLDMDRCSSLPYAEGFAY
CRX, sequence (O43186 whole entry): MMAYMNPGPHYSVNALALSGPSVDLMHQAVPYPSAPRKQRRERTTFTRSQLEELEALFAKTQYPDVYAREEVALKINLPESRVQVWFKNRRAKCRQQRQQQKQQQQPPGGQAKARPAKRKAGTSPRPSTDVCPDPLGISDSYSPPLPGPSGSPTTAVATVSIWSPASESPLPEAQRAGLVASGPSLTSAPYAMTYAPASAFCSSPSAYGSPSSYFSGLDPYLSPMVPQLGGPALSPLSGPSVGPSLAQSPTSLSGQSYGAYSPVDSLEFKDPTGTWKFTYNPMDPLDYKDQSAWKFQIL
ELF4, sequence (Q99607 whole entry): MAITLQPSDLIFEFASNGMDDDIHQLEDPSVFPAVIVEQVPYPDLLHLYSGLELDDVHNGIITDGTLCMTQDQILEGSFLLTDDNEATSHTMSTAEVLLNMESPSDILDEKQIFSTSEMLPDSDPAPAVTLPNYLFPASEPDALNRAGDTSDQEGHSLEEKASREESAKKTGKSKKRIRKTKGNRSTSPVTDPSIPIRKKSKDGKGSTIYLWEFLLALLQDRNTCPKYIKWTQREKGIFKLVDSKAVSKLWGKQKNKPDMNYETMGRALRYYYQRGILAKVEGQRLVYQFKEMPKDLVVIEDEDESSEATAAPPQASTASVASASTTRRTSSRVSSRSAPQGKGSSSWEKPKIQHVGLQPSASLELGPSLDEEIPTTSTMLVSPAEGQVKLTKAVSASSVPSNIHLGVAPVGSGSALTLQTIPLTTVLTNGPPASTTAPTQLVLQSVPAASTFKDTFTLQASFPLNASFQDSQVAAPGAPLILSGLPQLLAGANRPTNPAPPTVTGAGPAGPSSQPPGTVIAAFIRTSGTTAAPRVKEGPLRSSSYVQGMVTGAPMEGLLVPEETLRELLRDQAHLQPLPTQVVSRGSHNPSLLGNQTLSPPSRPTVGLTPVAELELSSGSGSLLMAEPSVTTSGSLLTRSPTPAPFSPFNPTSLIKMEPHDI
ETV6, sequence (P41212 whole entry): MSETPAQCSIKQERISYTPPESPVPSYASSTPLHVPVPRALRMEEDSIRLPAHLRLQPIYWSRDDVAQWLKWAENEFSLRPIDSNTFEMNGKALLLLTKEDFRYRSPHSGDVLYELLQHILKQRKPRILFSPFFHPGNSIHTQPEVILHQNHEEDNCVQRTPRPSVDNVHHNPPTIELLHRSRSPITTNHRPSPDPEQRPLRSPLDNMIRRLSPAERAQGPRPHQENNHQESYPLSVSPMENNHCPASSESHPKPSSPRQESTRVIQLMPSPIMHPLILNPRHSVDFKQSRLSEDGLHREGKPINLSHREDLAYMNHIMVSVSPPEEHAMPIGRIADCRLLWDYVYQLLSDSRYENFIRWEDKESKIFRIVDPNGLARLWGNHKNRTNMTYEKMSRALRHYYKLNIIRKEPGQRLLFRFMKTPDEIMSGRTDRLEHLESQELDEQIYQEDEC
ETV1, sequence (P50549 whole entry): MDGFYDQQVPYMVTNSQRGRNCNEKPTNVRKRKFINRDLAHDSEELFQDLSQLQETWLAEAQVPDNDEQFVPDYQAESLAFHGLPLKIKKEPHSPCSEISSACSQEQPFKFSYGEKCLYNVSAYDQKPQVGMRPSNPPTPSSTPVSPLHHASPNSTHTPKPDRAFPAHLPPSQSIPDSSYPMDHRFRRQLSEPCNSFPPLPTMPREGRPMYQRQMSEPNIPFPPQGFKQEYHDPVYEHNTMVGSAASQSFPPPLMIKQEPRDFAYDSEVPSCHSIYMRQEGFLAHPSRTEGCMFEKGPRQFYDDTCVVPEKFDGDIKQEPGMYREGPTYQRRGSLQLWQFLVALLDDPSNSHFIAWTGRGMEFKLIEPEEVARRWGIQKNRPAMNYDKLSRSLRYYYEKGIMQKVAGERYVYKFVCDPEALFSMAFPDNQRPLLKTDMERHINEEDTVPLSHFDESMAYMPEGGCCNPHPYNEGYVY
HSF1, sequence (Q00613 whole entry): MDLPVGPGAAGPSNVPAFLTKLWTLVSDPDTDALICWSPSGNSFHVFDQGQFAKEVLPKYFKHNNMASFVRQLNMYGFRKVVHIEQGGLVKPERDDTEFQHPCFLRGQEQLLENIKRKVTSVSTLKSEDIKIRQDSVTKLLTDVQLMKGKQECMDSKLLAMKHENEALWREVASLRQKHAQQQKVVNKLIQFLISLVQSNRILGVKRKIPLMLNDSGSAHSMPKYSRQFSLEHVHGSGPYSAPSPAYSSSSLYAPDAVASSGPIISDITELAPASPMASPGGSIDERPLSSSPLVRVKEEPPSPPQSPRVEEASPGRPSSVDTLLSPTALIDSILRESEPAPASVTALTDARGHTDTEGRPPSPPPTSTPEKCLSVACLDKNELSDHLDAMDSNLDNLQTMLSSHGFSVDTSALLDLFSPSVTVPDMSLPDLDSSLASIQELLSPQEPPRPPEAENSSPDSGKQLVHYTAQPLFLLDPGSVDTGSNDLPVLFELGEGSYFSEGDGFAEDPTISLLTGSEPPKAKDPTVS

Consider GCCTTG, for which the binding signal was 1.13 fold enrichment (6-mer frequency, TF over GST control) with FEV; 1.34 fold enrichment (6-mer frequency, TF over GST control) with ETV5; 1.06 fold enrichment (6-mer frequency, TF over GST control) in the experiment with HSF1; 1.31 fold enrichment (6-mer frequency, TF over GST control) in the experiment with SPIC; 1.21 fold enrichment (6-mer frequency, TF over GST control) with ELF4; 1.17 fold enrichment (6-mer frequency, TF over GST control) with ELK4. The binding signal in the experiment with ETV2 is 1.09 fold enrichment (6-mer frequency, TF over GST control); in the experiment with ELF3 it was 1.23 fold enrichment (6-mer frequency, TF over GST control); with CRX it was 1.05 fold enrichment (6-mer frequency, TF over GST control); with ETV1, 1.18 fold enrichment (6-mer frequency, TF over GST control); with ERF, 1.16 fold enrichment (6-mer frequency, TF over GST control); in the experiment with ETV3L, 1.34 fold enrichment (6-mer frequency, TF over GST control). Also, the binding signal with ETS2 was 1.25 fold enrichment (6-mer frequency, TF over GST control); in the experiment with SPDEF, 1.13 fold enrichment (6-mer frequency, TF over GST control); with ETV7, 1.3 fold enrichment (6-mer frequency, TF over GST control); with ELF5, 1.17 fold enrichment (6-mer frequency, TF over GST control); with ETV3, 1.14 fold enrichment (6-mer frequency, TF over GST control); in the experiment with ETV6, 1.16 fold enrichment (6-mer frequency, TF over GST control).
